Measurements from PubChem BioAssay (NCATS).
Records with an inconclusive call do not appear. Unmarked numbers belong to inactive results. Calls follow the shape of the dose curve; as a rule, active = well fitted inhibition curve with a large enough effect; inconclusive = small, poorly fitted or top-dose-only effect; inactive = flat fitted curve, though single readings scatter.

Test system: DIV17
Assay: qHTS profiling for inhibitors of Plasmodium falciparum proliferation (AID 504749);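 also: 0% = DMSO vehicle and full inhibition = artemisinin control; nearly all actives have a fitted effect of over 60% in size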
Conditions: P. falciparum in erythrocytes, SYBR Green DNA, 72 h; series mostly up to 28.7 µM; activity, negative = inhibition: at the top concentration
Outline: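 Quantitative HTS: compounds pinned into medium, infected erythrocytes added (0.3% parasitemia, 2.5% hematocrit), 72 h culture at 37 C under 5% CO2. Saponin/Triton lysis with SYBR Green I, overnight RT, then fluorescence read.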

SMILES | activity, negative = inhibition
CCCOC(=O)c1ccccc1O | -22.5%
COc1cc2c(cc1OC)[C@@H](Cc1cc(OC)c(OC)c(OC)c1)[N+](C)(CCCOC(=O)CC/C=C/CCC(=O)OCCC[N+]1(C)CCc3cc(OC)c(OC)cc3[C@H]1Cc1cc(OC)c(OC)c(OC)c1)CC2 (some centres not stated) | -3.4%
OC[C@H]1O[C@@](CO)(O[C@H]2O[C@H](CO)[C@@H](O)[C@H](O)[C@H]2O)[C@@H](O)[C@@H]1O | 4.44%
CCC(Cc1c(I)cc(I)c(O)c1I)C(=O)O (configuration not stated) | -17.3%
Nc1ncnc2c1ncn2CCOCP(=O)(O)O | -9.51%
N=C(N)n1cccn1 | -1%
CC(C)c1nc(N(C)S(C)(=O)=O)nc(-c2ccc(F)cc2)c1/C=C/C(O)CC(O)CC(=O)O (configuration not stated) | -1.7%
CCOC(C)OCC | 4.13%
NCCN | 6.19%
CC(CC=O)CCCC(C)(C)O (configuration not stated) | -11.2%
CC(C)(COP(=O)(O)OP(=O)(O)OC[C@H]1O[C@@H](n2cnc3c(N)ncnc32)[C@H](O)[C@@H]1OP(=O)(O)O)C(O)C(=O)NCCC(=O)NCCS (some centres not stated) | -0.887%
O=C1c2ccccc2C(=O)C1c1ccc(F)cc1 | -11.6%
CNC(=O)C[C@@H](N)C(=O)N[C@@H](C(=O)N[C@@H]1C(=O)N2[C@@H]1SC(C)(C)[C@@H]2C(=O)O)c1ccc(O)cc1 | 3.17%
C=CC(C)(O)CC/C=C(\C)CCC=C(C)C (configuration not stated) | -8.97%
Cc1ccc(S(=O)(=O)NCl)cc1 | 6.16%
CN1c2c(nc(N)[nH]c2=O)NCC1CNc1ccc(C(=O)NC(CCC(=O)O)C(=O)O)cc1 (configuration not stated) | 5.29%

SMILES | activity, negative = inhibition
NC(=O)[C@@H]1CCCN1C(=O)[C@H](Cc1cnc[nH]1)NC(=O)[C@@H]1CCC(=O)N1 | 9.67%
CC1(O)CCC(C(C)(C)O)CC1 (configuration not stated) | 6.43%
CC(C)[C@@H](N)C(=O)O | 0.186%
COc1cc(S(C)=O)ccc1-c1nc2ncccc2[nH]1 (configuration not stated) | -2.73%
Oc1cc(O)cc(O)c1 | -2.55%
N[C@H](CC(=O)O)C(=O)O | 1.21%
C/C=C/C=C/C(=O)O | -2.9%
C=C(C)C1CC=C(C)CC1 (configuration not stated) | 1.8%
Nc1ncnc2c1ncn2[C@H]1CC[C@@H](CO)O1 | -4.61%
NCC[C@H](O)C(=O)N[C@@H]1C[C@H](N)[C@@H](O[C@H]2O[C@H](CN)CC[C@H]2N)[C@H](O)[C@H]1O[C@H]1O[C@H](CO)[C@@H](O)[C@H](N)[C@H]1O | -8.91%
[O]=[Bi][O]C(=O)[O][Bi]=[O] | 3.86%
Cc1c(Cl)cccc1Nc1ncccc1C(=O)O | -15.6%
CC1(C)S[C@@H]2[C@H](NC(=O)C3(N)CCCCC3)C(=O)N2[C@H]1C(=O)O | -4.91%
CCCCCCCCCCCC(=O)OCC(O)CO (configuration not stated) | 4.16%
COc1ccc(C(=O)c2ccc(C)cc2)c(O)c1 | -16.1%
O=C1NCCN1c1ncc([N+](=O)[O-])s1 | -7.13% [at 12.8 µM]
